Results published in PubChem BioAssay (NCATS).
Values without a mark were called inactive. Inconclusive results are not listed. Calls of active or inactive are those of the source. Calls come from the whole dose curve; as a rule, active = well fitted curve in the direction sought with a large enough effect; inconclusive = small, poorly fitted or top-dose-only effect, or another doubt; inactive = no such curve, though single readings can be large; an effect the other way counts as inactive or inconclusive.

Target: Arylsulfatase A (Homo sapiens) (UniProt P15289)
Test: qHTS screen for enhancers of Arylsulfatase A (ASA1): LOPAC Validation Assay (AID 720538); note: potency is the fitted concentration of half-maximal effect; for activity change, positive = activation: 0% is about no effect
Conditions: ASA enzyme activity, LOPAC qHTS enhancer assay; series mostly up to 57.5 µM; activity change, positive = activation: at the top concentration
In short: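 SV40-transformed fibroblasts from an MLD patient (ASA-I179S) were treated with compound for 48 h at 37 C. They were then lysed with 0.5 mM pNCS substrate (final) for 14 h at room temperature and stopped with NaOH; signal read by fluorescence (Ex 525/Em 598 nm), with increase denoting enhanced activity.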

Sequence of Arylsulfatase A (Homo sapiens) (P15289 whole entry, looked up): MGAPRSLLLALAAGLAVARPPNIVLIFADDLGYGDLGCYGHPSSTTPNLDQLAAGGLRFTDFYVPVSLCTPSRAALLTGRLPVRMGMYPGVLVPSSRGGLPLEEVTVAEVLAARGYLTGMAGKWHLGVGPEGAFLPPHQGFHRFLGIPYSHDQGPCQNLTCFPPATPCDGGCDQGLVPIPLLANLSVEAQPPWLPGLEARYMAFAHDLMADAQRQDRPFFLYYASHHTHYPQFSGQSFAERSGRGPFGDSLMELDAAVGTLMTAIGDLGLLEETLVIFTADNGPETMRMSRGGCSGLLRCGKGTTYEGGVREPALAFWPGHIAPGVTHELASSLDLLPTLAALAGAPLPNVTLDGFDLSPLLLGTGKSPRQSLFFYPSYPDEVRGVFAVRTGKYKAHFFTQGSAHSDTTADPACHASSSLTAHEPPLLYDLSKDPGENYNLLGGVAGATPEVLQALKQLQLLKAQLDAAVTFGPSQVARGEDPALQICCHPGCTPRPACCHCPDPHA

| SMILES | outcome | Potency | activity change, positive = activation |
| --- | --- | --- | --- |
| CCCCNC(=O)NS(=O)(=O)c1ccc(C)cc1 | inactive | – | – |
| CCC(=O)c1ccc2c(c1)N(CCCN(C)C)c1ccccc1S2 | inactive | – | – |
| CNCCCN1c2ccccc2CCc2ccccc21 | – | 21.3 µM (active) | – |
| OCCN1CCN(CCCN2c3ccccc3C=Cc3ccccc32)CC1 | – | – | 12.4% |
| Cc1ccc(/C(=C\CN2CCCC2)c2ccccn2)cc1 | inactive | – | – |
| CCc1cccc(N(C)C(N)=Nc2cccc3ccccc23)c1 | – | – | 12.9% |
| CCN(CC)CCNC(=O)c1cc(S(C)(=O)=O)ccc1OC | – | – | -62.5% |
| Cc1ccc(Cl)c(Nc2ccccc2C(=O)O)c1Cl | inactive | – | – |
| CCCN(CCC)CCc1cccc2c1CC(=O)N2 | inactive; inhibitor; fitted 6.7456 uM | – | – |
| CN(C)CCN(Cc1cccs1)c1ccccn1 | – | – | 5.37% |
| CCN1CCc2nc(N)oc2CC1 | – | – | 2.21% |
| C[n+]1cc2c3c(ccc2c2ccc4cc5c(cc4c21)OCO5)OCO3 | – | – | -41.7% |
| Nc1c2c(nc3ccccc13)CCCC2O (stereo unspecified) | – | – | 11.5% |
| CN(C)CCCN1c2ccccc2Sc2ccccc21 | inactive; inhibitor; fitted 2.6855 uM | – | – |
| COc1ccc(CCN(C)CCCC(C#N)(c2cc(OC)c(OC)c(OC)c2)C(C)C)cc1OC (stereo unspecified) | inactive; inhibitor; fitted 4.2562 uM | – | – |
| CCn1ccnc1CC1COc2ccccc2O1 (stereo unspecified) | – | – | 6.78% |
| C[N+](C)(C)CCOC(N)=O | inactive; inhibitor; fitted 3.0131 uM | – | – |
| CC(N=C(NC#N)Nc1ccncc1)C(C)(C)C (stereo unspecified) | inactive | – | – |

Tested on: not listed separately
Test: qHTS for compounds that reverse cellular toxicity of Amyloid beta (A-beta) peptide in yeast: LOPAC Validation Assay (AID 720559);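 note: plate controls were DMSO for no effect and equimolar ferric chloride plus clioquinol rescue for full effect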
Conditions: yeast expressing A-beta; series mostly up to 46.1 µM; growth rescue, positive = activation: at the top concentration
In short: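 Yeast expressing toxic A-beta grown with pinned compounds at 30 C for 48 hr. Growth measured as absorbance at 600 nm; data normalized to DMSO and to an equimolar FeCl3/clioquinol mixture as positive control.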

| SMILES | growth rescue, positive = activation |
| --- | --- |
| C[C@]12CCC(=O)C=C1CC[C@@H]1[C@@H]2C(=O)C[C@@]2(C)[C@H]1CC[C@]2(O)C(=O)CO | -3.53% |
| CNCCC(Oc1ccccc1OC)c1ccccc1 (stereo unspecified) | -0.0727% |
| CC(=O)[C@]1(O)Cc2c(O)c3c(c(O)c2[C@@H](O[C@H]2C[C@H](N)[C@H](O)[C@H](C)O2)C1)C(=O)c1ccccc1C3=O | -48.2% |
| CC(C)(C)c1ccc(C(=O)CCCN2CCC(OC(c3ccccc3)c3ccccc3)CC2)cc1 | -34.5% |
| c1ccc2c(c1)CCCC2C1=NCCN1 (stereo unspecified) | -10.3% |
| C(=C\c1ccccc1)/CN1CCN(C(c2ccccc2)c2ccccc2)CC1 | 5.97% |
| CC(C)NNC(=O)c1ccncc1 | 0.743% |
| CCN(CC)CCCN(c1ccccc1)C1Cc2ccccc2C1 | -9.13% |
| CC(C(=O)O)c1ccc(CC2CCCC2=O)cc1 (stereo unspecified) | 6.46% |
| OC(CCN1CCCCC1)(c1ccccc1)C1CCCCC1 (stereo unspecified) | -8.67% |
| FC(F)(F)c1ccccc1-n1ccnc1 | -1.25% |
| CN1C[C@H](C(=O)N[C@]2(C)O[C@@]3(O)[C@@H]4CCCN4C(=O)[C@H](Cc4ccccc4)N3C2=O)C[C@@H]2c3cccc4[nH]cc(c34)C[C@H]21 | -0.0432% |
| CN1CCN(C2=Nc3ccccc3Oc3ccc(Cl)cc32)CC1 | -1.45% |
| C[C@]12C=CC(=O)C=C1CC[C@H]1[C@@H]3C[C@@H](O)[C@](O)(C(=O)CO)[C@@]3(C)C[C@H](O)[C@@]12F | -2.21% |
| Cc1ccc(=O)n(-c2ccccc2)c1 | 1.55% |
| CC1=C(C)C(=O)C(CCCCC#CCCCC#CCO)=C(C)C1=O | 4.07% |
| CCCCNC(=O)NS(=O)(=O)c1ccc(C)cc1 | 6.03% |

| SMILES | growth rescue, positive = activation |
| --- | --- |
| CCC(=O)c1ccc2c(c1)N(CCCN(C)C)c1ccccc1S2 | -2% |
| CNCCCN1c2ccccc2CCc2ccccc21 | 4.59% |
| OCCN1CCN(CCCN2c3ccccc3C=Cc3ccccc32)CC1 | 7.26% |
| Cc1ccc(/C(=C\CN2CCCC2)c2ccccn2)cc1 | -8.33% |
| CCc1cccc(N(C)C(N)=Nc2cccc3ccccc23)c1 | 2.52% |
| CCN(CC)CCNC(=O)c1cc(S(C)(=O)=O)ccc1OC | -6.16% |
| Cc1ccc(Cl)c(Nc2ccccc2C(=O)O)c1Cl | -2.49% |
| CCCN(CCC)CCc1cccc2c1CC(=O)N2 | -3.11% |
| CN(C)CCN(Cc1cccs1)c1ccccn1 | 1.87% |
| CCN1CCc2nc(N)oc2CC1 | -1.21% |
| C[n+]1cc2c3c(ccc2c2ccc4cc5c(cc4c21)OCO5)OCO3 | -3.85% |
| Nc1c2c(nc3ccccc13)CCCC2O (stereo unspecified) | -4.08% |
| CN(C)CCCN1c2ccccc2Sc2ccccc21 | -8.29% |
| COc1ccc(CCN(C)CCCC(C#N)(c2cc(OC)c(OC)c(OC)c2)C(C)C)cc1OC (stereo unspecified) | -2.46% |
| CCn1ccnc1CC1COc2ccccc2O1 (stereo unspecified) | -4.53% |
| C[N+](C)(C)CCOC(N)=O | -6.34% |
| CC(N=C(NC#N)Nc1ccncc1)C(C)(C)C (stereo unspecified) | 0.772% |

Tested on: not listed separately
Test: qHTS for Activators of Parkin Expression: LOPAC Validation Assay (NLuc Reporter) (AID 720572;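 note: 0% = DMSO and 100% = positive control compound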)
Conditions: Parkin promoter NanoLuc reporter cells, luminescence; series mostly up to 46.1 µM; activation: at the top concentration
In short: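 Neuronal line stably carrying a FLuc/NLuc coincidence reporter under the Parkin promoter, seeded 24 h, then dosed in 7-point series for 24 h at 37 C. NLuc luminescence read after FLuc; normalized to DMSO and positive control (100%).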

| SMILES | activation |
| --- | --- |
| C[C@]12CCC(=O)C=C1CC[C@@H]1[C@@H]2C(=O)C[C@@]2(C)[C@H]1CC[C@]2(O)C(=O)CO | -2.39% |
| CNCCC(Oc1ccccc1OC)c1ccccc1 (stereo unspecified) | -2.34% |
| CC(=O)[C@]1(O)Cc2c(O)c3c(c(O)c2[C@@H](O[C@H]2C[C@H](N)[C@H](O)[C@H](C)O2)C1)C(=O)c1ccccc1C3=O | -28.4% |
| CC(C)(C)c1ccc(C(=O)CCCN2CCC(OC(c3ccccc3)c3ccccc3)CC2)cc1 | 5.05% |
| c1ccc2c(c1)CCCC2C1=NCCN1 (stereo unspecified) | 1.3% |
| C(=C\c1ccccc1)/CN1CCN(C(c2ccccc2)c2ccccc2)CC1 | -9.88% |
| CC(C)NNC(=O)c1ccncc1 | -1.47% |
| CCN(CC)CCCN(c1ccccc1)C1Cc2ccccc2C1 | 7.94% |
| CC(C(=O)O)c1ccc(CC2CCCC2=O)cc1 (stereo unspecified) | 3.07% |
| OC(CCN1CCCCC1)(c1ccccc1)C1CCCCC1 (stereo unspecified) | -2.39% |
| FC(F)(F)c1ccccc1-n1ccnc1 | -4.9% |
| CN1C[C@H](C(=O)N[C@]2(C)O[C@@]3(O)[C@@H]4CCCN4C(=O)[C@H](Cc4ccccc4)N3C2=O)C[C@@H]2c3cccc4[nH]cc(c34)C[C@H]21 | -4.59% |
| CN1CCN(C2=Nc3ccccc3Oc3ccc(Cl)cc32)CC1 | -0.995% |
| C[C@]12C=CC(=O)C=C1CC[C@H]1[C@@H]3C[C@@H](O)[C@](O)(C(=O)CO)[C@@]3(C)C[C@H](O)[C@@]12F | 5.12% |
| Cc1ccc(=O)n(-c2ccccc2)c1 | -2.35% |
| CC1=C(C)C(=O)C(CCCCC#CCCCC#CCO)=C(C)C1=O | -3.63% |
| CCCCNC(=O)NS(=O)(=O)c1ccc(C)cc1 | 9.43% |

| SMILES | activation |
| --- | --- |
| CCC(=O)c1ccc2c(c1)N(CCCN(C)C)c1ccccc1S2 | -6.92% |
| CNCCCN1c2ccccc2CCc2ccccc21 | -3.32% |
| OCCN1CCN(CCCN2c3ccccc3C=Cc3ccccc32)CC1 | -3.8% |
| Cc1ccc(/C(=C\CN2CCCC2)c2ccccn2)cc1 | -1.12% |
| CCc1cccc(N(C)C(N)=Nc2cccc3ccccc23)c1 | -7.99% |
| CCN(CC)CCNC(=O)c1cc(S(C)(=O)=O)ccc1OC | -0.446% |
| Cc1ccc(Cl)c(Nc2ccccc2C(=O)O)c1Cl | 11.6% |
| CCCN(CCC)CCc1cccc2c1CC(=O)N2 | -4.55% |
| CN(C)CCN(Cc1cccs1)c1ccccn1 | -1.23% |
| CCN1CCc2nc(N)oc2CC1 | 4.17% |
| C[n+]1cc2c3c(ccc2c2ccc4cc5c(cc4c21)OCO5)OCO3 | -25.2% |
| Nc1c2c(nc3ccccc13)CCCC2O (stereo unspecified) | -3.31% |
| CN(C)CCCN1c2ccccc2Sc2ccccc21 | -4.37% |
| COc1ccc(CCN(C)CCCC(C#N)(c2cc(OC)c(OC)c(OC)c2)C(C)C)cc1OC (stereo unspecified) | -19.5% |
| CCn1ccnc1CC1COc2ccccc2O1 (stereo unspecified) | -2.23% |
| C[N+](C)(C)CCOC(N)=O | 1.2% |
| CC(N=C(NC#N)Nc1ccncc1)C(C)(C)C (stereo unspecified) | -0.42% |
